Laboratory results: the antibiotic and cytotoxicity screens of Wong et al. (2023)
The campaign covered roughly 39,000 compounds. About 3,300 (8.5%) were called active. For the sample, actives were picked, then their nearest neighbours and some compounds at random.

Each compound was assayed on HepG2 (assay: cytotoxicity call (relative viability < 0.9)). Settings: 10 µM.

Row | SMILES | cytotoxicity call
1 | C[C@H](CO)N1C[C@H](C)[C@@H](CN(C)S(=O)(=O)c2ccc(F)cc2)Oc2ccc(NC(=O)C3CC3)cc2C1=O | inactive
2 | C[C@@H]1CN([C@H](C)CO)C(=O)c2cc(NC(=O)CCN3CCOCC3)ccc2O[C@@H]1CN(C)S(=O)(=O)c1ccc(F)cc1 | inactive
3 | C[C@@H]1CCCCO[C@H](CN(C)Cc2ccc(C(=O)O)cc2)[C@@H](C)CN([C@@H](C)CO)C(=O)c2cc(NC(=O)NC3CCCCC3)ccc2O1 | inactive
4 | C[C@@H]1CN([C@@H](C)CO)C(=O)c2cc(NC(=O)Cn3cnnn3)ccc2O[C@H]1CN(C)C(=O)Nc1cccc2ccccc12 | inactive
5 | C[C@H]1CN([C@@H](C)CO)C(=O)c2cccc(NC(=O)C3CCOCC3)c2O[C@H]1CN(C)Cc1ccncc1 | inactive
6 | C[C@@H]1CN([C@H](C)CO)C(=O)Cc2cc(NC(=O)Cc3ccccc3)ccc2O[C@H]1CN(C)S(=O)(=O)c1ccc(F)cc1 | inactive
7 | O=C(O)CNS(=O)(=O)c1ccccc1F | inactive
8 | COc1ccc(CN(C)C[C@H]2Oc3ccc(NC(=O)Nc4ccc(C(F)(F)F)cc4)cc3CC(=O)N([C@H](C)CO)C[C@H]2C)cc1 | active
9 | CC(C)NC(=O)Nc1cccc2c1O[C@@H](CN(C)Cc1ccc(Oc3ccccc3)cc1)[C@@H](C)CN([C@H](C)CO)C2=O | inactive
10 | O=C(C[C@H]1C=C[C@@H](NC(=O)CN2CCOCC2)[C@H](CO)O1)NCc1cccc(F)c1 | inactive
11 | O=c1[nH]c(=O)c2ccccc2o1 | inactive
12 | Cc1ccc(S(=O)(=O)N(C)C[C@H]2Oc3ccc(NC(=O)Nc4ccc(C(F)(F)F)cc4)cc3CC(=O)N([C@H](C)CO)C[C@H]2C)cc1 | active
13 | C[C@H](CO)N1C[C@H](C)[C@@H](CN(C)S(=O)(=O)c2cccs2)Oc2ccc(NS(=O)(=O)c3cccs3)cc2C1=O | inactive
14 | COc1ccc(C#Cc2cnc3c(c2)C(=O)N([C@H](C)CO)C[C@H](C)[C@H](CN(C)C(=O)NC(C)C)O3)cc1OC | inactive
15 | O=c1c(O)c(-c2ccccc2)oc2ccccc12 | inactive
16 | COc1ccc(S(=O)(=O)Nc2ccc3c(c2)C(=O)N([C@H](C)CO)C[C@H](C)[C@@H](CN(C)C(=O)C2CCCCC2)OCCCC[C@H](C)O3)cc1 | inactive
17 | C[C@H](CO)N1C[C@H](C)[C@H](CN(C)C(=O)Nc2ccc3c(c2)OCO3)Oc2c(NC(=O)c3ccncc3)cccc2C1=O | inactive
18 | CN1C(=O)c2cc(NC(=O)c3ccc(F)cc3)ccc2OC[C@H]2O[C@@H](CC(=O)N3CCOCC3)CC[C@H]21 | inactive
19 | C[C@@H]1CN([C@@H](C)CO)C(=O)c2cccc(NS(=O)(=O)c3ccc(F)cc3)c2O[C@@H]1CN(C)S(=O)(=O)c1cn(C)cn1 | inactive
20 | C[C@@H]1CCCCO[C@H](CN(C)Cc2ccc(C(F)(F)F)cc2)[C@H](C)CN([C@H](C)CO)C(=O)c2cc(NC(=O)Nc3ccc(F)cc3)ccc2O1 | active

Row | SMILES | cytotoxicity call
21 | O=c1[nH]cnc2c1ncn2C1OC(CO)C(O)C1O (centres undefined) | inactive
22 | Nn1c(CO)nc2ccccc21 | inactive
23 | C[C@@H]1CCCCO[C@@H](CN(C)Cc2ccc(C(F)(F)F)cc2)[C@H](C)CN([C@H](C)CO)C(=O)c2cc(NS(=O)(=O)c3ccc(F)cc3)ccc2O1 | inactive
24 | C[C@@H]1CCCCO[C@@H](CN(C)Cc2ccc(C(=O)Nc3ccccc3N)cc2)[C@@H](C)CN([C@H](C)CO)C(=O)c2cc(NC(=O)Nc3ccccc3)ccc2O1 | inactive
25 | C[C@@H]1CN([C@@H](C)CO)C(=O)c2cc(NS(=O)(=O)c3cn(C)cn3)ccc2O[C@H]1CN(C)S(=O)(=O)c1cccs1 | active
26 | C[C@@H]1CN([C@@H](C)CO)C(=O)c2cc(NC(=O)C3CC3)ccc2O[C@H]1CN(C)Cc1ccc(-c2ccccc2)cc1 | inactive
27 | COc1ccc([C@@H]([C@H](Cc2ccccc2)OC(C)=O)N2C[C@@H]3[C@H]([C@@H]2Cc2ccccc2)N(C)O[C@@]3(O)[C@@H](O)c2ccccc2)cc1 | inactive
28 | NC1CCN(Cc2ccccc2)CC1 | inactive
29 | c1ccc2nc(-c3cn[nH]c3)ccc2c1 | inactive
30 | COc1ccc(CN2C[C@@H](C)[C@@H](OC)CN(C)C(=O)c3cc(NC(=O)c4nc5ccccc5s4)ccc3OC[C@@H]2C)cc1 | inactive
31 | COc1ccc(S(=O)(=O)N(C)C[C@@H]2Oc3ccc(NS(=O)(=O)c4c(C)noc4C)cc3C(=O)N([C@@H](C)CO)C[C@@H]2C)cc1 | inactive
32 | C[C@H]1CN([C@@H](C)CO)S(=O)(=O)c2ccc(Br)cc2O[C@H]1CN(C)C(=O)Cc1ccncc1 | inactive
33 | Cc1[nH]c(/C=C2\C(=O)Nc3ccc(S(=O)(=O)Cc4c(Cl)cccc4Cl)cc32)c(C)c1C(=O)N1CCC[C@@H]1CN1CCCC1 | active
34 | C[C@@H]1CCCCO[C@@H](CN(C)C(=O)Nc2ccc(F)cc2)[C@H](C)CN([C@H](C)CO)C(=O)c2cc(NC(=O)C3CCCCC3)ccc2O1 | inactive
35 | O=C1c2ccccc2[C@](Cc2ccccc2I)(C(=O)NCCN2CCOCC2)[C@H](c2ccc(CO)cc2)N1C1CCCCC1 | active
36 | Cc1ccc(S(=O)(=O)N(C)C[C@H]2OCCCC[C@H](C)Oc3ccc(NC(=O)Nc4ccc(C(F)(F)F)cc4)cc3C(=O)N([C@@H](C)CO)C[C@@H]2C)cc1 | inactive
37 | Cc1noc(C)c1S(=O)(=O)Nc1ccc2c(c1)C(=O)N([C@@H](C)CO)C[C@@H](C)[C@@H](CN(C)C(=O)Nc1ccccc1)OCCCC[C@@H](C)O2 | inactive
38 | C[C@H]1CN([C@@H](C)CO)C(=O)c2cc(NC(=O)Cc3cn(C)c4ccccc34)ccc2O[C@@H]1CN(C)C(=O)Nc1cccc2ccccc12 | inactive
39 | C[C@@H]1CN([C@H](C)CO)S(=O)(=O)c2ccc(C#CCC3CCCC3)cc2O[C@@H]1CN(C)C(=O)CN(C)C | inactive
40 | COc1ccc(CN(C)C[C@H]2OCCCC[C@H](C)Oc3ccc(NS(=O)(=O)c4ccccc4)cc3C(=O)N([C@H](C)CO)C[C@H]2C)cc1 | inactive

Row | SMILES | cytotoxicity call
41 | C[C@H](CO)N1C[C@H](C)[C@@H](CN(C)CC2CCCCC2)OCCCC[C@H](C)Oc2ccc(NC(=O)Nc3ccc(C(F)(F)F)cc3)cc2C1=O | active
42 | C[C@@H]1CCCCO[C@H](CN(C)S(=O)(=O)c2ccccc2)[C@@H](C)CN([C@@H](C)CO)C(=O)c2cc(NC(=O)Nc3ccc(C(F)(F)F)cc3)ccc2O1 | inactive
43 | COc1cc(OC)c(C(=O)CCCN2CCCC2)c(OC)c1.Cl | inactive
44 | C[C@@H]1CN([C@@H](C)CO)S(=O)(=O)c2ccc(-c3cncnc3)cc2O[C@H]1CN(C)C(=O)NC1CCCC1 | inactive
45 | C[C@@H]1CN([C@@H](C)CO)C(=O)c2cc(NC(=O)CCC(F)(F)F)ccc2O[C@@H]1CN(C)C(=O)Nc1cccc2ccccc12 | inactive
46 | C[C@H](CO)N1C[C@H](C)[C@H](CN(C)C(=O)Nc2cccc3ccccc23)Oc2ccc(NS(=O)(=O)c3cccs3)cc2CC1=O | inactive
47 | C[C@H]1CN([C@@H](C)CO)C(=O)c2c(c3ccccc3n2C)-c2ccccc2CO[C@H]1CN(C)C(=O)c1cc(Cl)cc(Cl)c1 | inactive
48 | C[C@@H]1CCCCO[C@@H](CN(C)C(=O)C2CCCCC2)[C@@H](C)CN([C@@H](C)CO)C(=O)c2cc(NC(=O)c3ccccc3)ccc2O1 | inactive
49 | CN1CCCC1CCOC(C)(c1ccccc1)c1ccc(Cl)cc1.O=C(O)C=CC(=O)O (centres undefined) | active
50 | C[C@@H]1CN([C@@H](C)CO)S(=O)(=O)c2ccc(-c3ccncc3)cc2O[C@@H]1CN(C)C(=O)c1cccc(F)c1 | inactive
51 | COCC(=O)N1C[C@H](C)[C@@H](OC)CN(C)C(=O)c2cc(NC(=O)Nc3ccccc3)ccc2OC[C@@H]1C | inactive
52 | C[C@@H]1CN([C@H](C)CO)C(=O)Cc2cc(NC(=O)Nc3cccc4ccccc34)ccc2O[C@H]1CN(C)Cc1ccccc1 | inactive
53 | CN1C(=O)c2cc(NC(=O)Cc3cccs3)ccc2OC[C@H]2O[C@@H](CC(=O)NCCc3ccncc3)CC[C@H]21 | inactive
54 | Cc1noc(C)c1S(=O)(=O)Nc1ccc2c(c1)CC(=O)N([C@@H](C)CO)C[C@@H](C)[C@@H](CN(C)Cc1ccc(Oc3ccccc3)cc1)O2 | active
55 | O=C(C[C@@H]1CC[C@H](NS(=O)(=O)c2ccccc2)[C@@H](CO)O1)NCc1ccncn1 | inactive
56 | C[C@@H]1CCCCO[C@@H](CN(C)Cc2ccc(C(=O)O)cc2)[C@@H](C)CN([C@H](C)CO)C(=O)c2cc(NC(=O)C3CCCCC3)ccc2O1 | inactive
57 | O=S(=O)(NCC[C@@H]1CC[C@@H](NS(=O)(=O)c2ccccc2Cl)[C@H](CO)O1)c1ccc(F)cc1 | inactive
58 | Cc1nn(C)cc1NC(=O)C[C@H]1CC[C@H]2[C@@H](COc3ccc(NC(=O)C4CCOCC4)cc3C(=O)N2C)O1 | inactive
59 | C[C@H](CO)N1C[C@H](C)[C@@H](CN(C)Cc2ccc(Cl)c(Cl)c2)Oc2c(NC(=O)CCCCCC(=O)Nc3ccccc3N)cccc2C1=O | inactive
